In PubChem BioAssay (NCATS):
Inconclusive results are not listed. The source made the active and inactive calls. The call rests on the fitted dose curve; in most records, active means well fitted inhibition curve with a large enough effect; inconclusive means small, poorly fitted or top-dose-only effect; inactive means flat fitted curve, though single readings scatter.

What was measured:
Assay in all cases: qHTS profiling for inhibitors of Plasmodium falciparum proliferation (AID 504749); further: nearly all actives have a fitted effect of over 60% in size
Conditions in all cases: P. falciparum in erythrocytes, SYBR Green DNA, 72 h; series mostly up to 28.7 µM
[1] = test system: ATS95
Outline: (§1)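 Three-day growth assay of blood-stage parasites in erythrocytes (0.3% parasitemia, 2.5% hematocrit) at 37 C, 5% CO2, quantified by SYBR Green DNA staining after overnight detergent lysis.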

[2] = test system: CP201
Outline: as §1

[3] = test system: CP215
Outline: as §1

[4] = test system: CP262
Outline: as §1

[5] = test system: CP266
Outline: as §1

[6] = test system: CP268
Outline: as §1

[7] = test system: CP269
Outline: as §1

[8] = test system: CP291
Outline: as §1

[9] = test system: CP297
Outline: as §1

[10] = test system: CP305
Outline: as §1

[11] = test system: CP315
Outline: as §1

[12] = test system: CP325
Outline: as §1

[13] = test system: CP335
Outline: as §1

[14] = test system: DIV17
Outline: as §1

[15] = test system: FAB9
Outline: as §1

[16] = test system: GB4
Outline: as §1

[17] = test system: JCK
Outline: as §1

[18] = test system: P94_40
Outline: as §1

[19] = test system: PAD
Outline: as §1

[20] = test system: TAB109
Outline: as §1

Measured: Potency
Potency means the concentration at half of the fitted maximal effect.

CC1(C)S[C@@H]2[C@H](NC(=O)Cc3ccccc3)C(=O)N2[C@@H]1C(=O)O
inactive: all assays above

C[C@H](CCC(=O)O)[C@H]1CC[C@@H]2[C@H]3[C@@H](C[C@@H](O)[C@]21C)[C@]1(C)CC[C@H](O)C[C@@H]1C[C@@H]3O
not listed: [1] | [3] | [16] | [18]
inactive: all other assays above

CC(C)(C)c1ccc(CN2CCN([C@H](c3ccccc3)c3ccc(Cl)cc3)CC2)cc1
active: [13] 3.38 µM | [16] 15.1 µM | [18] 7.94 µM

O=C(O)[C@@H](O)[C@@H](O)[C@H](O)C(=O)CO
not listed: [11]
inactive: all other assays above

Cc1onc(-c2c(F)cccc2Cl)c1C(=O)N[C@@H]1C(=O)N2[C@H]1SC(C)(C)[C@H]2C(=O)O
not listed: [4] | [11] | [13]
inactive: all other assays above
